High-throughput results: PubChem, National Center for Advancing Translational Sciences (NCATS)
Integrin act MD – integrin-mediated muscular dystrophy alleviation activation; alpha7betagal myoblasts, beta-gal FDG fluorescence, 48 h; Potency, µM (doses to about 38.3 µM), without a hit: at the highest dose activation, hits mostly activators; actives 0.064% (n = 350,000); AID 624291;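 further: potency means the concentration at half of the fitted maximal effect; 100% = response of the positive control SU9516; nearly all actives have a fitted effect of over 60% in size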
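Alpha7betagal+/- myoblasts (passage 13) were plated 16-24 hr, then exposed to compounds (1:260 dilution of DMSO stock) for 48 hours at 37C. After MPER lysis, β-galactosidase reporter activity was read as FDG fluorescence (ex 480/em 540) after 30 minutes.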
Anesthetic bind – candidate novel general anesthetic via apoferritin binding. Potency, µM (titrated, usually from 77.5 µM), for the others: at the top dose activity change, negative = displacement, most hits filed as inhibitors. P02791. AID 485281. apoferritin/1-aminoanthracene competitive binding, fluorescence. actives 0.074% (n = 350,000); further: potency means the concentration at half of the fitted maximal effect; on the % scale 0 is the no-effect control and ±100 the full control effect; nearly all actives have a fitted effect of over 20% in size
Target sequence (P02791 2-175 limits assumed): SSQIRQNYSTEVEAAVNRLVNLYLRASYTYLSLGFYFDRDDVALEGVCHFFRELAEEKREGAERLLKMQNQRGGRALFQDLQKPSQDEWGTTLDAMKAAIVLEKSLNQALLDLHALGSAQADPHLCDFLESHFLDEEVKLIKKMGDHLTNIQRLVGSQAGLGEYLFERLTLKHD
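10 uM apoferritin + 50% sat. 1-AMA, PBS; cpd 10 min RT; Ex380/Em535 endpoint; normalized to free probe vs complex; 4-param Hill fit; propofol titration as pos. ctrl.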
Glioma ERSR ind – induces the endoplasmic reticulum stress response in human glioma cells. U87-MG GRP78 promoter luciferase reporter, 16 h. Potency, µM, without a hit: top-dose activation, usual class: activators. actives 0.02% (n = 420,000); further: potency means the concentration at half of the fitted maximal effect; series mostly up to about 76 µM; % of control where 0% means no effect; nearly all actives have a fitted effect of over 35% in size
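Stably transfected U87-MG human glioma cells carrying a GRP78-based luminescent sensor were seeded at 1000 cells/well, pin-dosed with compounds and incubated 16 h. Luciferase reagent was then added, and end-point luminescence was read after 10 min at room temperature.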
CBFb-RUNX1 inh – CBF-beta/RUNX1 interaction disruption | Q01196+Q13951 | AlphaScreen CBFb-His/RUNX1-biotin binding, biochemical | Potency, µM (doses to about 59.8 µM), for inactives: top-dose activity, negative = inhibition, most hits filed as inhibitors | 230,000 tested, under 10 active | AID 1477; further: % of control where 0% means no effect
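AlphaScreen proximity signal reports loss of binding between His-tagged CBF-beta and biotin-labelled RUNX1, each at 30 nM. Proteins are pre-associated for 20 minutes, compounds added for 15 minutes, then beads for 90 minutes, all at ambient temperature.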
N370S GC – inhibits or activates N370S mutant glucocerebrosidase. P04062. N370S GC spleen homogenate, 4MU-glucoside fluorescence. Potency, µM (highest dose often 59.4 µM), inactives show at the top dose activity change, negative = inhibition, usual class: inhibitors. actives 0.092% (n = 330,000);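 further: potency means the concentration at half of the fitted maximal effect; 0% = full enzyme activity and -100% = no enzyme basal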
ClpP mod – qHTS Assay for Activators of ClpP | purified B. subtilis ClpP, FRET peptide cleavage, 20 min | Potency, µM (highest dose often 57.5 µM), without a hit: top-dose activity change, negative = active | actives 1.9% (n = 340,000) | AID 651965, 2013; active means well fitted falling curve with a large enough effect; inconclusive means small, poorly fitted or top-dose-only effect; inactive means no such curve, though single readings can be large or run the other way; further: potency means the concentration at half of the fitted maximal effect; the source files actives as falling curves though it sought activators and does not explain the sign; nearly all actives have a fitted effect of over 65% in size
Target sequence (P80244 whole entry, looked up): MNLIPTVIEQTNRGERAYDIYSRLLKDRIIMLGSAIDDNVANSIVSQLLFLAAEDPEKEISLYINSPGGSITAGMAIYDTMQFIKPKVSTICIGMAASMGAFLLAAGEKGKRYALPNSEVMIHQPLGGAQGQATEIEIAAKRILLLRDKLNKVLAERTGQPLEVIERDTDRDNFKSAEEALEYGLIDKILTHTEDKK
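Purified B. subtilis ClpP, 10 microg/mL final in Tris/HCl pH8 with KCl, BSA, glycerol and Tween-20, cleaved an Abz/nitrotyrosine-quenched decapeptide. Fluorescence (ex 320, em 430) was read at 0 and 20 min at room temperature. Delta was normalized to 5.8 microM ADEP and DMSO/no-enzyme controls.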
Numbers without * were called inactive; ? = inconclusive; / = no result given; ! = a repeat was not active; [ ] = dose if it differs, or a comment. The entries come from a sample that favours hits as a whole. Unless noted, the call rests on the fitted dose curve; in most records, active means well fitted curve in the direction sought with a large enough effect; inconclusive means small, poorly fitted or top-dose-only effect, or another doubt; inactive means no such curve, though single readings can be large; an effect the other way counts as inactive or inconclusive.

SMILES	Integrin act MD	Anesthetic bind	Glioma ERSR ind	CBFb-RUNX1 inh	N370S GC	ClpP mod
COc1ccc(-c2sc3ccc(OC)cc3c2-c2ccc(O)cc2)cc1	-41%	/	-1%	/	/	28µM*
O=C(NCc1ccc(Cl)cc1)c1cc2c(s1)-c1ccccc1SC2	/	52%	/	/	/	32µM*
CCCCCc1nc2c(C#N)c(-c3ccc(Cl)cc3)ccn2n1	-8%	-18%	-4%	3%	7%	28µM*
CCc1ccccc1NC(=S)N1CCN(c2cccc(OC)c2)CC1	-9%	-12%	-9%	/	-1%	10µM*
Cc1cccc(Nc2nnc(SCC(=O)Nc3ccccc3[N+](=O)[O-])s2)c1	-17%	-13%	0%	-16%	-2%	-25%
Clc1ccc2oc(-c3cccnc3)nc2c1	7%	-12%	4%	7%	-2%	25µM*
COc1cc(N(C)C)cc(CN(C)CCc2ccc([N+](=O)[O-])cc2)c1O	/	-20%	-3%	/	-9%	/
Cc1ccccc1NC(=O)c1c(NC(=O)c2ccco2)sc2c1CCC(C(C)(C)C)C2 (stereo not drawn)	/	-6%	0%	/	/	-5%
O=C(Cn1cnc2c(nnn2Cc2ccc(F)cc2)c1=O)N1CCN(c2ccccc2)CC1	-14%	?	-6%	-5%	1%	25µM*
COc1cc(NC(=O)CSc2nc(=O)n(CCN3CCOCC3)c3c2CCC3)cc(OC)c1	2%	/	-7%	/	-7%	-2%
CCc1c(C)c2ccc(OCC(=O)OC(C)C)c(C)c2oc1=O	-52%	-1%	-1%	5%	3%	25µM*
NC(=O)COC(=O)c1ccccc1OCC(=O)Nc1ccc(Br)cc1	/	/	-3%	/	/	-2%
COc1cccc(OC)c1-c1cc(CCCc2cc(-c3c(OC)cccc3OC)nc3ccccc23)c2ccccc2n1	/	/	-8%	/	/	-12%
CCCCCCCCCCCCCCCC(=O)O[C@H]1[C@@H](O)[C@@H](O)[C@@H]([C@H](NC(=O)[C@@H]2C[C@@H](CCC)CN2C)[C@H](C)Cl)O[C@@H]1SC	/	/	-2%	/	/	/
Cc1csc2nc3ccccc3c(=O)n12	-12%	-1%	-2%	1%	6%	14µM*
O=C(Nc1ccccc1C(=O)NCc1ccccc1)c1ccccc1	-15%	-13%	-1%	7%	18%	-3%
COCCCNC(=O)c1cn(CCOC)c(=O)c2c1c1ccccc1n2C	?	2%	-5%	/	29%	4%
CC(C)(C)n1ncc2c(=O)n(Cc3cc(Cl)ccc3Cl)cnc21	/	/	-5%	/	/	/
CCCNC(=O)C1CCN(c2nc(C)cc(C)n2)CC1	14%	-2%	-3%	0%	1%	16µM*
COc1ccc2c(CN(C)c3ccccc3)cc(=O)oc2c1	-22%	-20%	-1%	1%	21%	22µM*
CCOC(=O)CCCNC(=O)c1cncc(O)c1	9%	-8%	-2%	1%	-21%	32µM*
CC1(C)CC(=O)C2=C(C1)Nc1ccccc1NC2c1cccs1 (stereo not drawn)	7%	-7%	3%	3%	-9%	/
CCCc1cc(N2CCN(C(=O)c3ccco3)CC2)n2c(nc3ccccc32)c1C#N	1%	378%	-2%	15%	24%	35µM*
COc1cccc(C=Nc2ccccc2C(=O)Nc2nccs2)c1OC	1%	214%	6%	27%	?	32µM*
COc1cccc(Oc2coc3c(CN4CCOCC4)c(O)ccc3c2=O)c1	-1%	213%	0%	-1%	-3%	20µM*
SMILES	Integrin act MD	Anesthetic bind	Glioma ERSR ind	CBFb-RUNX1 inh	N370S GC	ClpP mod
Cc1c(C(=O)N(CCO)C(C)C)cnn1-c1ncc2c(n1)-c1ccccc1CCC2	/	/	-6%	/	/	/
CN(c1ccc(C(=O)Nc2ccc3c(c2)n(C)c(=O)n3C)cc1)S(C)(=O)=O	3%	31%	3%	/	?	25µM*
COc1ccc(-c2cc(=O)oc3c4c(ccc23)OCN(Cc2ccccc2)C4)cc1	/	160%	-2%	/	/	-7%
c1ccc(CCNc2nc(-c3ccccc3)cs2)cc1	/	/	-3%	/	/	/
Cc1ccnc(NC(=O)c2cc(S(=O)(=O)N3CCCCC3)ccc2Cl)c1	-18%	-8%	-3%	-4%	0%	22µM*
Cc1ccc(O)c(C(=O)c2cnn(C(=O)COc3ccc(Cl)cc3)c2)c1	0%	-7%	-4%	-3%	12%	16µM*
O=C(NCCc1ccccn1)C1CC12CCN(C(=O)c1cccc(C(F)(F)F)c1)CC2 (stereo not drawn)	/	/	-8%	/	/	/
COC(=O)c1ccc(C2C(C#N)=C(C)NC3=C2C(=O)CC(C)(C)C3)cc1 (stereo not drawn)	18%	364%	-5%	10%	?	22µM*
Cc1cnc(C)c(-c2ccc(F)c3c2OC(CNC(=O)Cc2c(C)[nH]c4ccccc24)C3)n1 (stereo not drawn)	/	/	-1%	/	/	/
O=C(C[N+]1(CCO)CCOCC1)c1cccs1	/	/	-3%	/	/	0%
Cc1ccc(O)c(CC(C)C)n1	16%	-10%	-1%	-1%	-1%	3.5µM*
CCN(CC)CCCNC(=O)c1oc2c(c1C)-c1nn(Cc3ccc(Cl)cc3)cc1CC2	/	-15%	-9%	/	/	16µM*
Nc1nc(=S)[nH]c2n[nH]nc12	/	/	-2%	/	/	-2%
CC(C)C(NS(C)(=O)=O)c1nnc2n1CCN(Cc1cccc3ncccc13)CC2 (stereo not drawn)	/	/	-3%	/	/	/
COc1ccccc1C(=O)N[C@@H]1c2ccccc2C2(CCN(C(=O)c3ccnn3C)CC2)[C@H]1OC	/	/	0%	/	/	/
COCCCNC(=O)c1oc2c(c1C)-c1nn(Cc3ccc(Cl)cc3)cc1CC2	/	4%	-3%	/	/	32µM*
Cc1ccc(F)cc1S(=O)(=O)NCc1nc(N2CCCC2)c2cccc(C)c2n1	/	/	-4%	/	/	/
CCCNC(=O)Cc1c(O)c2ccccc2[nH]c1=O	1%	-8%	-4%	4%	-24%	?
C[n+]1cn(/N=C/c2ccccc2)c2ccccc21	12%	2%	-3%	-12%	3%	-2%
Cc1cc(F)ccc1S(=O)(=O)Nc1ccccc1C(=O)Nc1ncn[nH]1	40%	-12%	-5%	13%	9%[2.35 µM]	32µM*
CC(=O)Nc1ccccc1-c1nc(CNC(=O)c2ccc(-c3ccccc3F)cc2)c(C)o1	/	/	0%	/	/	/
Cc1sc2ccccc2[n+]1CCCCBr	/	/	-5%	/	/	-1%
COC(=O)c1[nH]c2ccc(C)cc2c1NC(=O)CN1CCN(c2ccc(F)cc2)CC1	-20%	-9%	-5%	-10%	-5%	-4%
CC(=O)COc1ccc2c3c(c(=O)oc2c1C)CCCCC3	-39%	-11%	?	7%	8%	25µM*
